# Several values for one entry are separate records, joined by “and”; a condition that tells them apart may be missing. Identical values can stand only once. Results filed as inconclusive are left out. Entries that show only a call come without a potency. Activity calls are given as the source filed them. Unless noted, the call rests on the fitted dose curve; in most records, active means well fitted curve in the direction sought with a large enough effect in the repeat runs; inconclusive means weak or mixed curves; inactive means no such curve, though single readings can be large; an effect the other way counts as inactive or inconclusive.
# Assays:
# [1] = qHTS assay to test for compound auto fluorescence at 535 nm (green) in HEK293 cells (AID 720680); details: green autofluorescence 485/535 nm; series mostly up to 91.3 µM
# [2] = qHTS assay to test for compound auto fluorescence at 460 nm (blue) in HEK293 cell free culture (AID 720681); details: cell-free medium, autofluorescence 405/460 nm (blue); series mostly up to 91.3 µM
# Procedure, shortened: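 Test compounds were pinned into cell-free culture medium (DMEM with 10% FBS) and fluorescence was read directly at Ex/Em 405/460 nm. Signals were expressed as fluorescence equivalents of triamterene, with DMSO vehicle as control.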
# [3] = qHTS assay to test for compound auto fluorescence at 535 nm (green) in HEK293 cell free culture (AID 720682); details: cell-free medium, green autofluorescence 485/535 nm, hits give high values; series mostly up to 91.3 µM
# Procedure, shortened: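 Read-out: 485/535 nm fluorescence intensity, calibrated against fluorescein. Medium only (DMEM + 10% FBS, no cells); test compound or DMSO vehicle added by pintool before plate reading.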
# [4] = qHTS assay to test for compound auto fluorescence at 590 nm (red) in HEK293 cell free culture (AID 720683); details: cell-free medium autofluorescence, Ex540/Em590 red; series mostly up to 91.3 µM
# Procedure, shortened: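 Tox21 10K library compounds were pinned into cell-free DMEM with 10% FBS and fluorescence was read at excitation 540 nm. Activity is expressed as Rose Bengal sodium equivalency.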
# [5] = qHTS assay to test for compound auto fluorescence at 590 nm (red) in HepG2 cell free culture (AID 720684); details: cell-free medium autofluorescence, red 540/590 nm; series mostly up to 91.3 µM
# Procedure, shortened: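 Ex 540 / Em 590 nm read of compound in cell-free MEM (10% FBS). Rose Bengal sodium reference.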
# [6] = qHTS assay to test for compound auto fluorescence at 535 nm (green) in HepG2 cell free culture (AID 720686); details: Cell-free medium, green autofluorescence 485/535 nm; series mostly up to 91.3 µM
# [7] = qHTS assay to test for compound auto fluorescence at 460 nm (blue) in HepG2 cells (AID 720687); details: autofluorescence 405/460 nm, 1 h; series mostly up to 91.3 µM
# Procedure, shortened: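 Cells (2,000/well in MEM with 10% FBS) attached overnight at 37 C, then were exposed to compound or DMSO for 1 hr at 37 C, 5% CO2. Fluorescence read at Ex/Em 405/460 nm, expressed as triamterene-equivalent signal.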
# [8] = target: Glucocorticoid receptor (Homo sapiens) (UniProt P04150); assay: qHTS assay to identify small molecule agonists of the glucocorticoid receptor (GR) signaling pathway (AID 720691; active means well fitted activation curve with a large enough effect in the signal ratio in the repeat runs, not every such curve was filed as active; the % refers to the signal ratio); details: GR-bla HeLa, beta-lactamase reporter ratio, 18 h; series mostly up to 62.4 µM
# Procedure, shortened: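 HeLa GR-bla reporter line; cells pre-incubated 4 h, compound in DMSO 18 h at 37 C; LiveBLAzer B/G FRET substrate 2 h RT; fluorescence intensity read-out.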
# [9] = target: Glucocorticoid receptor (Homo sapiens) (UniProt P04150); assay: qHTS assay to identify small molecule antagonists of the glucocorticoid receptor (GR) signaling pathway (AID 720692; active means well fitted inhibition curve with a large enough effect in the signal ratio in the repeat runs, not every such curve was filed as active; the % refers to the signal ratio); details: GR-bla HeLa, beta-lactamase FRET ratio, dexamethasone-stimulated, 18 h; series mostly up to 58.5 µM
# Procedure, shortened: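 Read-out: beta-lactamase FRET substrate fluorescence, 2 h at room temperature, in HeLa cells stably carrying a GRE-driven bla reporter. Compounds were co-incubated with 5 nM dexamethasone agonist (final) for 18 h at 37 C.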
# [10] = qHTS assay for identifying genotoxic compounds that show differential cytotoxicity against isogenic chicken DT40 cell lines with known DNA damage response pathways - wild type cell line (AID 743012); details: DT40 wild type chicken cells viability, CellTiter-Glo, 40 h; series mostly up to 68.4 µM; further: nearly all actives have a fitted effect of over 60% in size; further: potency means the concentration at half of the fitted maximal effect
# Procedure, shortened: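 CellTiter-Glo luminescence readout of viability in wild type DT40 cells after 40 h compound exposure at 37 C/5% CO2; 300 cells/well; reagent incubated 30 min at room temperature before reading.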
# [11] = qHTS assay for identifying genotoxic compounds that show differential cytotoxicity against isogenic chicken DT40 cell lines with known DNA damage response pathways - Rev3 mutant cell line (AID 743014); details: chicken DT40 Rev3-/- viability, CellTiter-Glo, 40 h; series mostly up to 68.4 µM; further: nearly all actives have a fitted effect of over 55% in size; further: potency means the concentration at half of the fitted maximal effect
# [12] = qHTS assay for identifying genotoxic compounds that show differential cytotoxicity against isogenic chicken DT40 cell lines with known DNA damage response pathways - Rad54/Ku70 mutant cell line (AID 743015); details: DT40 Rad54/Ku70 mutant viability, CellTiter-Glo, 40 h; series mostly up to 66.8 µM; further: nearly all actives have a fitted effect of over 60% in size; further: potency means the concentration at half of the fitted maximal effect
# [13] = qHTS assay to identify small molecule antagonists of the androgen receptor (AR) signaling pathway - cell viability counter screen (AID 743033; further: nearly all actives have a fitted effect of over 45% in size); details: AR-bla HEK293 viability, CellTiter-Glo luminescence, 16 h; series mostly up to 58.5 µM
# [14] = qHTS assay to identify small molecule antagonists of the androgen receptor (AR) signaling pathway using the MDA cell line - cell viability counter screen (AID 743041; further: nearly all actives have a fitted effect of over 45% in size; further: potency means the concentration at half of the fitted maximal effect); details: MDA-kb2 viability, CellTiter-Fluor, 16 h, cells co-treated with R1881 androgen agonist; series mostly up to 70.3 µM
# Procedure, shortened: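 In this qHTS counter assay, fluorescence intensity after CellTiter-Fluor addition indicated viability of MDA-kb2 AR-luc cells given compounds and R1881 for 16 h at 37C.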
# [15] = qHTS assay to identify small molecule antagonists of the thyroid receptor (TR) signaling pathway - cell viability counter screen (AID 743064); details: GH3.TRE-Luc viability, CellTiter-Fluor, 24 h; series mostly up to 70.3 µM; further: nearly all actives have a fitted effect of over 50% in size; further: potency means the concentration at half of the fitted maximal effect
# Procedure, shortened: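 GH3.TRE-Luc rat pituitary cells carrying a TRE-luciferase reporter were treated with compound plus 1 nM T3 (final) for 23.5 h at 37 °C. Viability was then read in the same wells by CellTiter-Fluor fluorescence after a further 30 min.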
# [16] = qHTS assay to identify small molecule antagonists of the glucocorticoid receptor (GR) signaling pathway - cell viability counter screen (AID 720693); details: GR-bla HeLa viability, CellTiter-Glo luminescence, 18 h, with 5 nM dexamethasone present; series mostly up to 58.5 µM; further: nearly all actives have a fitted effect of over 55% in size
# [17] = qHTS assay to test for compound auto fluorescence at 460 nm (blue) in HepG2 cell free culture (AID 720685); details: Cell-free culture medium, blue autofluorescence 405/460 nm; series mostly up to 91.3 µM
# Procedure, shortened: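 Cell-free plates of MEM plus 10% FBS received 23 nL compound or DMSO vehicle; blue-channel (405/460 nm) intensity scored against triamterene as reference fluorophore.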
# [18] = target: Androgen receptor (Homo sapiens) (UniProt P10275); assay: qHTS assay to identify small molecule antagonists of the androgen receptor (AR) signaling pathway (AID 743035; active means well fitted inhibition curve with a large enough effect in the signal ratio in the repeat runs, not every such curve was filed as active; the % refers to the signal ratio); details: HEK293 AR-UAS-bla, R1881-stimulated, beta-lactamase FRET, 16 h; series mostly up to 58.5 µM
# Procedure, shortened: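 AR-bla HEK293 reporter cells; 4 h settle at 37C/5% CO2; compound + R1881 agonist, 16 h at 37C; LiveBLAzer B/G FRET substrate 2 h RT; fluorescence intensity read. qHTS format.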
# [19] = target: Androgen receptor (Homo sapiens) (UniProt P10275); assay: qHTS assay to identify small molecule agonists of the androgen receptor (AR) signaling pathway using the MDA cell line (AID 743040; further: nearly all actives have a fitted effect of over 20% in size); details: MDA-kb2 AR-luc cells, MMTV luciferase, 16 h; series mostly up to 70.3 µM
# Procedure, shortened: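 Cell-based luciferase reporter: MDA-kb2, MMTV promoter (AR + GR response elements). 16 h compound exposure at 37C; ONE-Glo, 30 min RT, luminescence.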
# [20] = target: Androgen receptor (Homo sapiens) (UniProt P10275); assay: qHTS assay to identify small molecule antagonists of the androgen receptor (AR) signaling pathway using the MDA cell line (AID 743042; further: nearly all actives have a fitted effect of over 55% in size); details: MDA-kb2 AR-luc, MMTV luciferase, R1881 antagonist, 16 h; series mostly up to 70.3 µM
# Procedure, shortened: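 MDA-kb2 cells (human breast carcinoma, stably carrying an MMTV-luciferase reporter responsive to AR and GR) were plated at 3,000 cells/well and preincubated 5 hr at 37C, then given compound plus R1881 agonist for 16 h. ONE-Glo luminescence was read.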
# Androgen receptor (Homo sapiens), sequence (P10275 whole entry, looked up): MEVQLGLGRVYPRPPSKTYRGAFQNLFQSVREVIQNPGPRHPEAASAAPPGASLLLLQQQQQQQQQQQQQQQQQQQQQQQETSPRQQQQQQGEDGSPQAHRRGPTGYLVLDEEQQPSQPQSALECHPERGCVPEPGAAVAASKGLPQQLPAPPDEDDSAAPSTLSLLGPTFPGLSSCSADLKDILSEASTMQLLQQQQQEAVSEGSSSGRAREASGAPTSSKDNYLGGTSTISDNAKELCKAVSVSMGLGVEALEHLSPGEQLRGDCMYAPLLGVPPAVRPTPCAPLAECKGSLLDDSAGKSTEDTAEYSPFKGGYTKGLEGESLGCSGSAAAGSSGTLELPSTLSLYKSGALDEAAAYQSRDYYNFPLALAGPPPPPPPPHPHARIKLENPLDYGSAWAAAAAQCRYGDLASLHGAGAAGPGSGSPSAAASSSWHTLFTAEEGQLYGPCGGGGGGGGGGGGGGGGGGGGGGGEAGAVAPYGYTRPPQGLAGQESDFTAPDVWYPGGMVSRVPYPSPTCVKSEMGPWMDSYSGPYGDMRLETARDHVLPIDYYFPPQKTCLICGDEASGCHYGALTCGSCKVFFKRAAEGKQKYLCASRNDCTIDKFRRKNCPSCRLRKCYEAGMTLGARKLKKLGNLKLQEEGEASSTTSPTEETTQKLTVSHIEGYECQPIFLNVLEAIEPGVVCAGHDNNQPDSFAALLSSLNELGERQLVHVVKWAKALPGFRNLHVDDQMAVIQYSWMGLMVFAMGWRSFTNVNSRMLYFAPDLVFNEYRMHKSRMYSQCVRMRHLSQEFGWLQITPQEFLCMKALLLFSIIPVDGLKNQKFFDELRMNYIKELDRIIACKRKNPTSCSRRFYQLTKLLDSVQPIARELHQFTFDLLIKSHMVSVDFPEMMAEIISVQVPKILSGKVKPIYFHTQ
# Glucocorticoid receptor (Homo sapiens), sequence (P04150 whole entry, looked up): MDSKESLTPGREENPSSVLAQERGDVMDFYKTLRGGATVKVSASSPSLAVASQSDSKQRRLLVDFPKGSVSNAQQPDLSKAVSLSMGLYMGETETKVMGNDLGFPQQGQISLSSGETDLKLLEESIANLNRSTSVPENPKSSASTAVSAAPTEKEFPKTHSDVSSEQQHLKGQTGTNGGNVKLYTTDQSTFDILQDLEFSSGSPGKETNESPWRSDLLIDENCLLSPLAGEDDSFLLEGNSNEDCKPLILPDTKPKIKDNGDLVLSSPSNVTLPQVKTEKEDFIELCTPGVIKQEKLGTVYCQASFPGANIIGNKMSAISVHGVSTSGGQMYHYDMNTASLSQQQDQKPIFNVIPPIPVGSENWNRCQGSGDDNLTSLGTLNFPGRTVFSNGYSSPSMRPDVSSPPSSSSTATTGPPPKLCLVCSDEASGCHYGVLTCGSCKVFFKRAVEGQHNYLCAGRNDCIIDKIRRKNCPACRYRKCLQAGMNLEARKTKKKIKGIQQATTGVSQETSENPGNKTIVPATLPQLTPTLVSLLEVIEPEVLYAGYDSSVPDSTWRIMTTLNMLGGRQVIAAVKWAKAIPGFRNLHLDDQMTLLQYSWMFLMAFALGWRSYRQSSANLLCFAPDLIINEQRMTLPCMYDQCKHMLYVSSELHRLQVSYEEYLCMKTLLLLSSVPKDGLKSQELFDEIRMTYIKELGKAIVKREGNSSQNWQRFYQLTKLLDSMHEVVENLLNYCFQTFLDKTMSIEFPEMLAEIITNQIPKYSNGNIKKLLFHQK
Structure (SMILES),outcome [1],outcome [2],outcome [3],outcome [4],outcome [5],outcome [6],outcome [7],Potency [8],outcome [9],Potency [10],Potency [11],Potency [12],outcome [13],Potency [14],Potency [15],Potency [16],outcome [17],outcome [18],Potency [19],outcome [20]
CC(=O)OCC(COC(C)=O)OC(C)=O,inactive,inactive,inactive,inactive,inactive,inactive,inactive,inactive,inactive,inactive,inactive,inactive,inactive,inactive,inactive,–,–,–,–,–
CCOc1ccc(NC(=O)CC(C)O)cc1 (stereo not drawn),inactive,inactive,inactive,inactive,inactive,inactive,inactive,–,–,inactive,inactive,–,inactive,inactive,–,inactive,–,–,–,–
CC(O)CN(CCN(CC(C)O)CC(C)O)CC(C)O (stereo not drawn),inactive,inactive,inactive,inactive,inactive,inactive,inactive,inactive,inactive,inactive,inactive,–,inactive,inactive,inactive,–,–,–,–,–
c1ccc2[nH]ccc2c1,inactive,inactive,inactive,inactive,inactive,inactive,inactive,inactive,inactive,inactive,inactive,–,inactive,inactive,–,inactive,inactive,inactive,inactive,inactive
O=c1ccc2ccccc2o1,inactive,inactive,inactive,inactive,inactive,inactive,inactive,–,–,inactive,inactive,–,inactive,inactive,–,inactive,–,–,–,–
CC(=O)NS(=O)(=O)c1ccc(N)cc1,inactive,inactive,inactive,–,inactive,inactive,inactive,inactive,inactive,inactive,inactive,inactive,inactive,inactive,–,inactive,inactive,–,–,–
Cc1ccc(O)cc1,inactive,inactive,inactive,inactive,inactive,inactive,inactive,inactive,inactive,inactive,inactive,inactive,inactive,inactive,–,inactive,–,inactive,inactive,inactive
CCCNC(=O)NS(=O)(=O)c1ccc(Cl)cc1,inactive,inactive,inactive,–,inactive,inactive,inactive,inactive,inactive,inactive,inactive,inactive,inactive,inactive,–,inactive,inactive,–,–,–
O=C1CN(/N=C/c2ccc([N+](=O)[O-])o2)C(=O)N1,inactive,inactive,inactive,inactive,inactive,inactive,inactive,inactive,inactive,60.9 µM (active),54.3 µM (active) and 68.6 µM (active),60.9 µM (active),–,15.6 µM (active) and 54.3 µM (active) and 48.6 µM (active),60.9 µM (active) and 68.6 µM (active),inactive,–,–,–,–
O=C1NC(=O)c2ccccc21,inactive,inactive,inactive,inactive,inactive,inactive,inactive,–,–,inactive,inactive,inactive,inactive,inactive,inactive,–,inactive,–,–,–
Nc1ccc(C(=O)O)cc1,inactive,inactive,inactive,inactive,inactive,inactive,inactive,inactive,inactive,inactive,inactive,–,inactive,inactive,–,inactive,–,–,–,–
CC(=O)Nc1nnc(S(N)(=O)=O)s1,inactive,inactive,inactive,inactive,inactive,inactive,inactive,inactive,inactive,inactive,inactive,–,inactive,inactive,–,–,inactive,–,–,–
O=C(O)CCC(=O)O,inactive,inactive,inactive,inactive,inactive,inactive,inactive,–,–,inactive,inactive,inactive,inactive,inactive,–,–,–,–,–,–
NNC(=O)c1ccncc1,inactive,inactive,inactive,–,inactive,inactive,inactive,inactive,inactive,inactive,inactive,–,inactive,inactive,–,inactive,inactive,–,–,–
CCCC(CCC)C(=O)O,inactive,inactive,inactive,inactive,inactive,inactive,inactive,inactive,inactive,inactive,inactive,–,inactive,inactive,–,inactive,–,–,–,–
Nc1ccc(O)c(C(=O)O)c1,inactive,inactive,inactive,inactive,inactive,inactive,inactive,inactive,inactive,inactive,inactive,–,inactive,inactive,–,inactive,inactive,–,–,–
O=C(O)c1cccc([N+](=O)[O-])c1,inactive,inactive,inactive,inactive,inactive,inactive,inactive,inactive,inactive,inactive,inactive,inactive,inactive,inactive,inactive,inactive,–,–,–,–
O=c1cc[nH]c(=S)[nH]1,inactive,inactive,inactive,inactive,inactive,inactive,inactive,inactive,inactive,inactive,inactive,inactive,inactive,inactive,inactive,inactive,–,–,–,–

# Source: PubChem BioAssay (Tox21)
